Screening results (PubChem BioAssay)
ABHD5-PLIN5 inh: inhibitors of human ABHD5-perilipin-5 interaction | Split G. princeps luciferase complementation, luminescence, 4 h | Q00G26+Q8WTS1 | AID 602281 | 0.78% of 360,000 active | inhibition, % at 4 µM;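 active = inhibition above the mean inhibition across every tested compound plus 3 SD, cut at about 22% in these data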
Cardio protect: protects H9c2 cardiomyocytes from peroxide injury; H2O2 injury protection, ATPLite, 2 h; protection from H2O2 cell death, % at 20 µM; 0.63% of 360,000 active;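 active = compounds giving at least 50% protection of heart cells from peroxide-induced death in the single-dose screen, raw or plate-pattern-corrected value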
Myeloid diff 2: myeloid differentiation induction. calls only at 10 µM. 1% of 360,000 active. AID 624256. ER-HoxA9 myeloid progenitors, lysozyme-GFP differentiation, flow cytometry;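 active = normalized GFP-positive differentiation at or above the plate's own cutoff, the solvent-only control mean plus 3 SD; inconclusive = no clear call, values can overlap the other calls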;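 also: cells exposed to compound for four days before flow analysis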
HGIII-sPLA2 inh: Inhibits HGIII-sPLA2 liposome hydrolysis, primary screen; 0.56% of 370,000 active; Q9NZ20; QFRET BODIPY PC-A2 liposome hydrolysis, fluorescence; AID 743126; inhibition, % at 12.2 µM;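 active = inhibition above mean plus 3 SD of compounds lying within the high and low control bounds, cut at about 19% in these data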
DAGLB inh: diacylglycerol lipase beta (human) inhibition. HEK293T DAGLB membrane lysate, EnzChek fluorogenic substrate. inhibition, % at 5.17 µM. 0.059% of 340,000 active; in the data active = inhibition above about 34%
Rtt109 HAT inh: blocks Candida albicans Rtt109/Vps75 acetyltransferase activity; inhibition, % at 34.9 µM; 0.16% of 330,000 active; AID 540336; Q5AAJ8; purified Rtt109/Vps75, ThioGlo CoA-SH fluorescence, 4 h;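 active = inhibition of at least 50% in every replicate; inconclusive = best replicate reaches 50% inhibition but some replicates fall short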
Target sequence (Q5AAJ8 whole entry, looked up): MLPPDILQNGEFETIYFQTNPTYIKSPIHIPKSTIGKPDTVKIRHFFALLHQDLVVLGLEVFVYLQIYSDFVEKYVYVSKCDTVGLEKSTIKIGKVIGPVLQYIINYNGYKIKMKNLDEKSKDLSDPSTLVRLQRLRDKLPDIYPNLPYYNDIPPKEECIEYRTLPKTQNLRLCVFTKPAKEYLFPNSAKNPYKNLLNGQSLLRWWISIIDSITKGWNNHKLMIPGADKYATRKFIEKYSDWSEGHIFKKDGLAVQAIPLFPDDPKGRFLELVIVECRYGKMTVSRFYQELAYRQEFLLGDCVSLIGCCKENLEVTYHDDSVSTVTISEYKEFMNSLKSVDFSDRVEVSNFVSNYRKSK
Each line names hits and unclear results; the compound was inactive in the other large screens; ! = repeats disagree. The list is not random: actives were taken first. Their share in the collection is about 2.9%.

COc1c(O)cccc1/C=N/NC(=O)Cn1ccnc1C	Cardio protect 57.0
Cc1ccc(NC(=O)CC2SC3=NCCN3C2=O)cc1 (centres undefined)	ABHD5-PLIN5 inh 22.9
COc1ccc(-n2c(C)cc(/C=C3/SC(=S)N(C)C3=O)c2C)cc1	Myeloid diff 2 active
Nc1ncc(-c2ccccc2)n1CC1CCCO1 (centres undefined)	Cardio protect 62
COc1ccc(C(=O)N2CCCC(c3ccccc3)=N2)cc1	none (no result: DAGLB inh)
Oc1ccc(CN2CCCc3ccccc32)c2cccnc12	Cardio protect 55.7 (no result: HGIII-sPLA2 inh)
CCSc1nc(COC(=O)NC)c(COC(=O)NC)n1C	Myeloid diff 2 active
COc1ccc2nc3c(cc2c1)c(NC(=O)C1CCCO1)nn3CC(C)C (centres undefined)	Cardio protect 97.7
COc1ccc(C(c2nnnn2-c2ccc(OC)cc2)N2CCN(C/C=C/c3ccccc3)CC2)cc1 (centres undefined)	none (no result: DAGLB inh, Rtt109 HAT inh)
O=c1[nH]c2ccccc2nc1-c1ccccc1	none
CN1CCC[C@H]1CCNc1ccc2c(=O)c3ccccc3n(C)c2c1	Myeloid diff 2 active
Cn1nc(-c2ccc(Cl)cc2)c2cc(C(=O)N3CCN(c4ccccn4)CC3)sc21	Myeloid diff 2 active (no result: HGIII-sPLA2 inh)
COc1ccc(NC(=O)CSc2ccc3c4c(cccc24)C(=O)c2ccccc2-3)cc1	Myeloid diff 2 active
Cc1cc(O)cc2c1O[C@@](C)(CCC[C@@H](C)CCC[C@@H](C)CCCC(C)C)CC2	none
O=C(CC(Nc1ccc(Cl)cc1)C(=O)O)c1ccccc1 (centres undefined)	ABHD5-PLIN5 inh 22
COc1ccc(/C=C(\C#N)C(=O)c2c(C)[nH]c3ccccc23)cc1OC	Cardio protect 54
Cc1ccc(-n2c(Cl)c(Cl)nc(Cl)c2=O)cc1	ABHD5-PLIN5 inh 85 (no result: Myeloid diff 2, HGIII-sPLA2 inh)
COc1cccc(CC2(CO)CCN(C(=O)NC3CCCCC3)CC2)c1	none
O=C(O)CCc1ccc(-c2cccs2)o1	ABHD5-PLIN5 inh 70, Rtt109 HAT inh 53 (no result: HGIII-sPLA2 inh)
OCCC1CN(Cc2ccccc2O)CCN1CCCc1ccccc1 (centres undefined)	none
COc1cc(Br)cc(C=Nc2cccc(C(F)(F)F)c2)c1O	Cardio protect 53
Cc1c(C#N)c(N)nc2c3c(sc12)NC(=O)CC3c1ccc(Cl)cc1 (centres undefined)	Cardio protect 50.1
CN(Cc1ccc2ccccc2c1)C(=O)c1ccc(C(F)(F)F)cc1	none
C=CCNC(=S)N1CCC2CC1c1c(Cl)cccc12 (centres undefined)	none (no result: Rtt109 HAT inh)
N#C/C(=C/c1ccc(O)c(O)c1)c1nc2ccccc2[nH]1	Myeloid diff 2 active
CCOc1cc(S(=O)(=O)N2CCN(CC)CC2)ccc1Cl	none
Nc1ccc2ncccc2c1N	Myeloid diff 2 active
CCCCOc1ccc(C(=O)NCC(=O)NCc2ccccn2)cc1	none
COc1cc2ccccc2nn1	none
CCOC(=O)c1cc2c(=O)n3ccccc3nc2n(Cc2ccco2)c1=NC(=O)c1ccc(OC)cc1	none
CC(C)(C)N=Cc1c(O)ccc2oc3c(c12)CCCC3	Cardio protect 72.7
CCN1/C(=C/c2ccc3cc(C)cc(C)c3[n+]2CC)Sc2cc(C)ccc21	Myeloid diff 2 inconclusive, Rtt109 HAT inh 82
CC(=O)Nc1cccc(NC(=O)CSc2nc(=O)n(Cc3ccccn3)c3c2CCC3)c1	none
CCCCn1nc(NC(=O)c2cccs2)c2cc3cc(OC)ccc3nc21	Cardio protect 62.5
CCCN1CCC(=O)N([C@H](CSc2ccc(C)cc2)Cc2ccccc2)CC1	none
CCOCC(=O)Nc1ccc([N+](=O)[O-])cc1Cl	none (no result: DAGLB inh)
CN(C(=O)c1ccc(NC(=O)C2CCCN(C(=O)OC(C)(C)C)C2)cc1)C1CC1 (centres undefined)	none
CC1CC(=O)N(c2ccc(NCc3ccc(Cl)cc3)c([N+](=O)[O-])c2)C1=O (centres undefined)	Myeloid diff 2 inconclusive
Cc1oc(-c2ccc3c(c2)OCCO3)cc1C(=O)NCC(=O)O	ABHD5-PLIN5 inh 22
Cc1cc(=O)oc2cc(OCc3ccccc3)ccc12	Myeloid diff 2 active
COc1ccc(CNC(=O)C2=CC(c3ccc(C)cc3)=NS(=O)(=O)N2C)cc1	none
CCOC(=O)N1CCN(C(=O)CSc2nc3c(cnn3-c3ccc(Cl)cc3)c(=O)[nH]2)CC1	none
CCOc1ccc(C(=O)COC(=O)Cn2[nH]c(=O)c3ccccc3c2=O)cc1	Cardio protect 78.4 (no result: Rtt109 HAT inh)
O=C(NCCNC(=O)Nc1ccc(Cl)cc1)Nc1ccc(Cl)cc1	Myeloid diff 2 active
CC(C)Cc1nnc(NC(=O)CCC(=O)N2CCOCC2)s1	none
Clc1ccc2c(NCCNC3CCCCC3)ccnc2c1	Myeloid diff 2 active
CCN(c1ccc(N=Cc2c(O)n(Cc3ccc(OC)cc3)c(=O)c3ccccc23)cc1)C(C)C	Myeloid diff 2 active
N#CCc1nc2ccc(S(=O)(=O)N3CCOCC3)cc2s1	Myeloid diff 2 active
COc1cc(C(=O)NC(C)C2CC3CCC2C3)ccc1OC(F)F (centres undefined)	none
COc1ccc(CNC(=O)CCSCc2cccc(Cl)c2)cc1	none
Cn1cc(CNCc2cn(C)nc2-c2ccc(C3CCCCC3)cc2)cn1	ABHD5-PLIN5 inh 22.2
COc1cccc(/C=C2/C(=O)NN(c3ccc(Br)cc3)C2=O)c1O	Cardio protect 51.9
O=C(N/N=C/c1cn(-c2ccccc2)nc1-c1cc2ccccc2o1)c1ccncc1	Myeloid diff 2 active
Cc1cc(NC(=O)CCc2ccc(-c3ccccc3)o2)no1	none
Cc1ccc(C(=O)C(C)[n+]2cccc(C(N)=O)c2)cc1 (centres undefined)	none
Cc1ccccc1-n1sc2cc(F)ccc2c1=O	ABHD5-PLIN5 inh 91.4, Rtt109 HAT inh 101.8
Cc1cccc(OC(C)c2ccnc3nc(/N=C/N(C)C)nn23)c1 (centres undefined)	none
O=C(NNC(=O)c1cc(Br)ccc1O)c1csc(N2CCOCC2)n1	Cardio protect 66.4 (no result: HGIII-sPLA2 inh)
O=C(CC(C(=O)O)c1ccc(Cl)cc1)c1ccccc1 (centres undefined)	none (no result: Rtt109 HAT inh)
Cc1cc(C)n2nc(-c3ccsc3-n3c(C)ccc3C)cc2n1	Myeloid diff 2 active
COc1ccc(-c2oc3ncnc(NCCN4CCOCC4)c3c2-c2ccc(OC)cc2)cc1	Cardio protect 75 (no result: HGIII-sPLA2 inh)
O=C(NCC1CCCO1)c1ccccc1-c1nc(-c2ccc(Cl)cc2)no1 (centres undefined)	Myeloid diff 2 active
CCOc1ccc(/C=C2\CCC(C3CCCC3)C2=O)cc1OC (centres undefined)	none (no result: Rtt109 HAT inh)
O=C(c1ccc2ccccc2n1)N1CCN(c2ccccn2)CC1	none
Cc1ccc(S(=O)(=O)N2[C@@H](c3ccc(F)cc3)C(C(=O)O)=CC[C@H]2c2cccc(C)c2)cc1	none
Cc1cc(C)c2c(c1)NC(C(=O)O)C1CC=CC21 (centres undefined)	Myeloid diff 2 active
Cc1cc(C)cc(N2C(=O)CSC2c2cccs2)c1 (centres undefined)	none
O=C(COC(=O)c1ccccc1O)NCCc1c[nH]c2ccccc12	none
